The results in this text go back to PMC5700166.

Where a chain is given by its changes, count along the chain named.

What all share (test): protein-binding microarray (PBM); PBM: ~300 nM protein, 6 mM HEPES pH 7.8, 80 mM KCl, 0.5 mM EDTA, 0.5 mM EGTA, 6% glycerol, 35 ng/ul poly-dIdC, 1% milk, 1 h, room temperature; Ap Aiptasia and Nv Nematostella (sea anemones) / Co Capsaspora / Aq Amphimedon (sponge) / Dm Drosophila / Hu human; RHD is the Rel homology domain; high values mean tight binding
Common to all, as to details: dsDNA, one strand shown

One assay concerns the target T1, GST-Ap-NF-kB RHD (Exaiptasia pallida (Aiptasia), UniProt A0A913YAJ5 2-422).
T1 sequence: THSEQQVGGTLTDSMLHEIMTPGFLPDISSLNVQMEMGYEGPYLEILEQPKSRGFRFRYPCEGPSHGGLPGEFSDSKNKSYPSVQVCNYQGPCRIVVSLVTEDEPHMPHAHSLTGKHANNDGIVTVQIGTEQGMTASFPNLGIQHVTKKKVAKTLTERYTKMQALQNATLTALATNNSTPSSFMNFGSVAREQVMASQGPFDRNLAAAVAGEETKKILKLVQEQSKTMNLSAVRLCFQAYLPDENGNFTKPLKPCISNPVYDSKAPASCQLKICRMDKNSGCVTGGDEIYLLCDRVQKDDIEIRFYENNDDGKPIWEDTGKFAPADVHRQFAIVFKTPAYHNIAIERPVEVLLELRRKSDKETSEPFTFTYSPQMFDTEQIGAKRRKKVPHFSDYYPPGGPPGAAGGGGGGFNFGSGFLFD

The target of assay [1] is T2, GST-Nv-NF-kB (Cys allele) (Nematostella vectensis, UniProt E5G601 2-411).
T2 sequence: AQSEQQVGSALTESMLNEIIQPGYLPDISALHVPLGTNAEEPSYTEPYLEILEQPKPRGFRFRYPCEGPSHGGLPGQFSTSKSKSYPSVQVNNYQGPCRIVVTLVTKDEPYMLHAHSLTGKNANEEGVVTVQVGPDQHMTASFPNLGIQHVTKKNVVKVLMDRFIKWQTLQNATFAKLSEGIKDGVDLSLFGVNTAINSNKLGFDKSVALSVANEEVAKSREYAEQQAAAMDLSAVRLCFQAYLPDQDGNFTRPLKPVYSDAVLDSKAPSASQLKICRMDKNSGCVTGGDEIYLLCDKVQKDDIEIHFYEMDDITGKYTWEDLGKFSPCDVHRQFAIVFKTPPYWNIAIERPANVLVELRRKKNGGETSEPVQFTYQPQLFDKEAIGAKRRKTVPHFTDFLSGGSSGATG

Assay [2] has as its target T3, GST-Nv-NF-kB (Ser allele) (Nematostella vectensis, UniProt A7UNT2 2-411).
T3 sequence: T2 sequence with Q21R, C66S, S207N, E215Q, V217A, E225K, A268E, D399E

The target in another assay is T4, GST-Co-NF-kB (Capsaspora owczarzaki, UniProt F1ARL5 200-546).
T4 sequence: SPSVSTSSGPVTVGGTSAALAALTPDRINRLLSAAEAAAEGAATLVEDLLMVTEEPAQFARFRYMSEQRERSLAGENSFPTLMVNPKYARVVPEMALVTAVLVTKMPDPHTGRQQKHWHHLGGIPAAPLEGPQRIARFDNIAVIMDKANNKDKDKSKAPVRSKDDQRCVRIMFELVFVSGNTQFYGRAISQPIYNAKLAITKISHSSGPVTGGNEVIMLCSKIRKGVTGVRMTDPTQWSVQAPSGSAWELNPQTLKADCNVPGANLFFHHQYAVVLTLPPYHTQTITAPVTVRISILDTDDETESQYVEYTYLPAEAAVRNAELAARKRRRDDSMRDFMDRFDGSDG

A further assay has as its target T5, GST-Dm-Relish (Drosophila melanogaster, UniProt Q94527 99-473).
T5 sequence: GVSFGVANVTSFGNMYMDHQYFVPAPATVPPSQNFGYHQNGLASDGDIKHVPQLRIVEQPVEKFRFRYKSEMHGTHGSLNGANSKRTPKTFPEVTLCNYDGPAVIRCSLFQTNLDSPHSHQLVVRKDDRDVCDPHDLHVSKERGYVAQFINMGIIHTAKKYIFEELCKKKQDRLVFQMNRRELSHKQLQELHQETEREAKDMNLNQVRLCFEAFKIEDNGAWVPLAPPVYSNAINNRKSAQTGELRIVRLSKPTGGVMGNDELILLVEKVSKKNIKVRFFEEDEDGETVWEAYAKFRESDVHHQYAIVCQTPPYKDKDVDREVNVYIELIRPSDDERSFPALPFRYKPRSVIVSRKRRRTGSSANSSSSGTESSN

For another assay, the target named is T6, GST-Aq-NF-kB (Amphimedon queenslandica, UniProt A9Y5G7 2-389).
T6 sequence: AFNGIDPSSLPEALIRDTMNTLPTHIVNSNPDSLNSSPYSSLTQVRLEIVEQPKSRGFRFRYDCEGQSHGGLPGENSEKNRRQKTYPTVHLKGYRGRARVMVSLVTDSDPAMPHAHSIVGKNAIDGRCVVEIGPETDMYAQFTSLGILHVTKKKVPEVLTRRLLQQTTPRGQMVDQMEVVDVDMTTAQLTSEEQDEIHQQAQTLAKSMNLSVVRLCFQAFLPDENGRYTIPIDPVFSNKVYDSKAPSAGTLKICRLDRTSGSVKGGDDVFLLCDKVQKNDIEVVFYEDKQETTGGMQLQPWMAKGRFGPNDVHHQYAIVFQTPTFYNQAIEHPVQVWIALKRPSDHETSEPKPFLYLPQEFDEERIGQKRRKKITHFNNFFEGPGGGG

A further assay deals with GST-Hu-p50 (Homo sapiens, UniProt P19838 7-356).
Sequence of GST-Hu-p50 (P19838 7-356): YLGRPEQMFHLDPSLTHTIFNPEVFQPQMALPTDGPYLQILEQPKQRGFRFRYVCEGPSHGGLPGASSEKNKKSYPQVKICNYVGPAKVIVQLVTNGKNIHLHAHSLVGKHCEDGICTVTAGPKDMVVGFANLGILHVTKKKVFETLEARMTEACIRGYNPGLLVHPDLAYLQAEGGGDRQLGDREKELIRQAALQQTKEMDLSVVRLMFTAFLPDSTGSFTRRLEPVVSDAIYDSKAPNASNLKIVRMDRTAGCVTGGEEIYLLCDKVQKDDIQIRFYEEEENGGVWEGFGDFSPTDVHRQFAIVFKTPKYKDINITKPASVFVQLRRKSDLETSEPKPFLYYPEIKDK

With “CCGATTAACATCAATTTTTCCCGTGATGTTAATCGGGTCTTGATTCGCTTGACGCTGCTG”, the binding signal with GST-Ap-NF-kB RHD turned out to be 3.39 z-score; in assay [1], 4.95 z-score; in assay [2], 6.62 z-score; in the assay with GST-Co-NF-kB, 6.5 z-score; with GST-Dm-Relish, 2.16 z-score; with GST-Aq-NF-kB it was 4.56 z-score. Further, in the assay with GST-Hu-p50, the binding signal is 3.66 z-score.
Consider “CCGATTAACATCAGACTTCCCCCTGATGTTAATCGGGTCTTGATTCGCTTGACGCTGCTG”, for which the binding signal with GST-Ap-NF-kB RHD is 7.28 z-score; in assay [1], 7.38 z-score; in assay [2], 7.81 z-score; in the assay with GST-Co-NF-kB it was 7.84 z-score; with GST-Dm-Relish, 7.18 z-score; with GST-Aq-NF-kB it was 6.8 z-score. This sequence returned a binding signal with GST-Hu-p50 of 6.2 z-score.
Turning to “CCGATTAACATCAGGGGAATCACTGATGTTAATCGGGTCTTGATTCGCTTGACGCTGCTG”, the binding signal was found to be 8.92 z-score with GST-Ap-NF-kB RHD; 8.19 z-score in assay [1]; 8.51 z-score in assay [2]; 6.78 z-score with GST-Co-NF-kB; 10.6 z-score in the assay with GST-Dm-Relish; 7.41 z-score with GST-Aq-NF-kB. This sequence also returned a binding signal with GST-Hu-p50 of 6.51 z-score.
As to “CCGATTAACATCAGGGAAACATATGATGTTAATCGGGTCTTGATTCGCTTGACGCTGCTG”, the binding signal came to 2.23 z-score with GST-Ap-NF-kB RHD; 3.74 z-score in assay [1]; 4.15 z-score in assay [2]; 5.27 z-score in the assay with GST-Co-NF-kB; 1.07 z-score with GST-Dm-Relish; 4.73 z-score with GST-Aq-NF-kB. Also, the binding signal in the assay with GST-Hu-p50 is 1.78 z-score.
Consider “CCGATTAACATCACGGGGAAATCTGATGTTAATCGGGTCTTGATTCGCTTGACGCTGCTG”, for which the binding signal in the assay with GST-Ap-NF-kB RHD is 7.76 z-score; in assay [1] it was 8.56 z-score; in assay [2], 10.6 z-score; with GST-Co-NF-kB it was 10.1 z-score; with GST-Dm-Relish, 6.19 z-score; with GST-Aq-NF-kB it was 6.37 z-score. This sequence also displayed a binding signal in the assay with GST-Hu-p50 of 6.25 z-score.
Consider “CCGATTAACATCAGATATTCCCCTGATGTTAATCGGGTCTTGATTCGCTTGACGCTGCTG”, for which the binding signal with GST-Ap-NF-kB RHD is 7.71 z-score; in assay [1] it was 9.63 z-score; in assay [2], 8.71 z-score; with GST-Co-NF-kB, 8.17 z-score; with GST-Dm-Relish, 5.36 z-score; with GST-Aq-NF-kB, 7.31 z-score. In the assay with GST-Hu-p50, this sequence returned a binding signal of 5.94 z-score.
Turning to “CCGATTAACATCAAAGTTTCCCCTGATGTTAATCGGGTCTTGATTCGCTTGACGCTGCTG”, the binding signal amounted to 7.96 z-score in the assay with GST-Ap-NF-kB RHD; 9.57 z-score in assay [1]; 12 z-score in assay [2]; 10.6 z-score with GST-Co-NF-kB; 5.37 z-score in the assay with GST-Dm-Relish; 7.26 z-score with GST-Aq-NF-kB. Moreover, the binding signal with GST-Hu-p50 was 6.85 z-score.
For the sequence “CCGATTAACATCAATGGGATTTCTGATGTTAATCGGGTCTTGATTCGCTTGACGCTGCTG”, the binding signal in the assay with GST-Ap-NF-kB RHD is 2.83 z-score; in assay [1], 2.72 z-score; in assay [2] it was 2.22 z-score; in the assay with GST-Co-NF-kB, 1.38 z-score; in the assay with GST-Dm-Relish, 5.37 z-score; with GST-Aq-NF-kB, 2.47 z-score. In addition, the binding signal in the assay with GST-Hu-p50 worked out at 2.6 z-score.
“CCGATTAACATCACATGTTTCCCTGATGTTAATCGGGTCTTGATTCGCTTGACGCTGCTG”: the binding signal in the assay with GST-Ap-NF-kB RHD was 2.33 z-score; in assay [1], 3.31 z-score; in assay [2], 4.21 z-score; with GST-Co-NF-kB, 4.5 z-score; with GST-Dm-Relish, 1.48 z-score; with GST-Aq-NF-kB, 4.01 z-score. The sequence further gave a binding signal with GST-Hu-p50 of 1.17 z-score.
In the case of “CCGATTAACATCAGGATCCCCCCTGATGTTAATCGGGTCTTGATTCGCTTGACGCTGCTG”, the binding signal stood at 8.27 z-score with GST-Ap-NF-kB RHD; 6.24 z-score in assay [1]; 6.33 z-score in assay [2]; 5.45 z-score with GST-Co-NF-kB; 8.78 z-score in the assay with GST-Dm-Relish; 6.39 z-score with GST-Aq-NF-kB. For the same sequence, in the assay with GST-Hu-p50, the binding signal is 6.19 z-score.
On to “CCGATTAACATCACTGAAATCCCTGATGTTAATCGGGTCTTGATTCGCTTGACGCTGCTG”, for which the binding signal turned out to be 2.61 z-score with GST-Ap-NF-kB RHD; 2.29 z-score in assay [1]; 1.72 z-score in assay [2]; 1.34 z-score in the assay with GST-Co-NF-kB; 3.35 z-score in the assay with GST-Dm-Relish; 2.54 z-score with GST-Aq-NF-kB. In the assay with GST-Hu-p50, this sequence had a binding signal of 1.71 z-score.
Consider “CCGATTAACATCACGGGGAATTCTGATGTTAATCGGGTCTTGATTCGCTTGACGCTGCTG”, for which the binding signal stood at 9.62 z-score with GST-Ap-NF-kB RHD; 10.1 z-score in assay [1]; 10.3 z-score in assay [2]; 8.83 z-score with GST-Co-NF-kB; 8.15 z-score with GST-Dm-Relish; 7.98 z-score in the assay with GST-Aq-NF-kB. This sequence also displayed a binding signal with GST-Hu-p50 of 6.54 z-score.
